Compound activity as filed in PubChem BioAssay.
Rows were chosen to be rich in hits. Some 2.2% of all compounds tested hit in one or more screens of this group.
p47phox inh: p47phox/p22phox peptide binding inhibitors, primary screen, biochemical, uHTS, NADPH oxidase regulatory subunit. Neutrophil cytosol factor 1 (Homo sapiens), P14598. fluorescence polarization, 2 h. inhibition, % at 24.7 µM. 0.53% of 220,000 active;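 active means inhibition above about 30%, limit read from the data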;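 further: 0% = p47phox with labelled peptide and 100% = labelled peptide alone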
Target sequence (P14598 whole entry, looked up): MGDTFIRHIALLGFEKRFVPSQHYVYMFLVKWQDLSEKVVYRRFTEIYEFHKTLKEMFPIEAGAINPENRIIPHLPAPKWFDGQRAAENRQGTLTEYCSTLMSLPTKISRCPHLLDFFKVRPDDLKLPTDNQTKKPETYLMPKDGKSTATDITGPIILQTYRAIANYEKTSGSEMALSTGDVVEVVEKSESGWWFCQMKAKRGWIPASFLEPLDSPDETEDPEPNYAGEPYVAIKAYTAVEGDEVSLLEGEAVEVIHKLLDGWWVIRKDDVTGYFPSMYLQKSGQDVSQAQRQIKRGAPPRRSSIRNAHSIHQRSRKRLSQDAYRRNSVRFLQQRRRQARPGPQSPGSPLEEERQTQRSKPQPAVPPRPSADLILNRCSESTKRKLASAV
Ins promoter up: insulin promoter activators in MIN6 cells, imaging, high-content screening, mouse beta cells; MIN6 insulin promoter-GFP reporter; hits give high values; z-score at 5 µM; 0.3% of 190,000 active;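 active means z-score above 3 at 5 µM with at least 500 cells counted in the well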
HMGR II inh: inhibitors of E. faecalis class II HMGR, primary screen, biochemical, Enterococcus faecalis | purified E. faecalis HMGR, NADPH absorbance 340 nm kinetic | inhibition, % at 10 µM | 0.41% of 190,000 active | AID 1066, 2008;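 active means inhibition above a set limit, the median over all tested compounds plus 3 SD, cut at about 9.5% in these data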;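 further: enzyme runs in reverse so mevalonate oxidation gives rising NADPH absorbance; 0% = complete reaction with DMSO and 100% = background rate lacking mevalonate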
DTT redox prof: compounds producing H2O2 with reducing agent – biochemical, NIH compound library profiling, artefact control for MLSCN library redox annotation, primary screen; activation, % at 10 µM; 0.03% of 200,000 active; AID 878, 2007; DTT-dependent redox cycling H2O2, phenol red/HRP absorbance; 100% = 100 µM peroxide control, 0% = buffer;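 active means activation of at least 50% relative to the plate's high and low controls in the primary single-dose screen; inactive means activation below 50%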;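 further: compound incubated with DTT at 0.8 mM final as the reducing agent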
Autophagy mod: autophagy modulators in MEF cells, primary screen, imaging, high-content, MEF GFP-LC3; calls only at 10 µM (by protocol); MEF GFP-LC3 puncta imaging; test concentration mostly 10 µM; 0.98% of 190,000 active; AID 463193, 2010;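 active means percentage of spot-positive cells more than 3 SD above its plate mean, without a fluorescence outlier flag or 80% toxicity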;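 further: spot-positive cell cutoff set from DMSO-treated cells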
Arbovirus anti: antivirals against arbovirus infection, primary screen, cell-based, full library, 10K replicate subset | arbovirus infection cell-based antiviral screen | inhibition, % at 10 µM | 0.37% of 200,000 active | AID 1251, 2008; in the data active means inhibition above about 30%
Numbers without * were called inactive; i = inactive; ? = inconclusive; . = no result shown; + = active, no number.

SMILES	p47phox inh	Ins promoter up	HMGR II inh	DTT redox prof	Autophagy mod	Arbovirus anti
O=C(Nc1ccon1)c1ccc(N2CCCCC2)c([N+](=O)[O-])c1	.	0.32	5.0	0.7	i	-7.5
COCCNC(=O)/C(C#N)=C/c1ccc(OC(=O)c2cccs2)c(OC)c1	113.4*	-1.1	-1.3	-0.1	i	12.7
O=C(c1cccnc1)N1c2ccccc2Sc2ccccc21	-1.3	-1.41	11.8*	0.3	i	-0.8
C/C(CC(=O)Nc1cccnc1)=N\NC(=O)C(=O)Nc1cccc(C)c1	-10.5	-0.48	-0.8	-0.8	+	-7.7
COc1ccc(CNC(=O)c2c(O)c3cccc4c3n(c2=O)CCC4)cc1OC	54.2*	1.12	-1.1	0.3	i	4.6
COc1ccc(CC(=O)Nc2ccc(-c3noc(-c4cc(OC)c(OC)c(OC)c4)n3)cc2)cc1	1.7	-0.36	2.4	-0.8	+	-2.8
CCN(CC)CCNC(=S)Nc1ccc(F)cc1	5.7	0.61	-4.1	-0.5	+	3.2
CCOC(=O)/C(C#N)=C1/C(=O)N(Cc2ccccc2)c2ccccc21	6.5	-0.16	14.6*	-0.7	i	-2.8
CCOc1ccc(C2c3c(oc4ccccc4c3=O)C(=O)N2c2ccccn2)cc1OC (centres undefined)	.	.	.	.	.	5.0
O=C(c1cccs1)N1CCN(c2ncc(Br)cn2)CC1	-7.4	1.04	.	.	.	.
Cc1ccc(-c2nn(CC(=O)NN3CCOCC3)c(=O)c3ccccc23)cc1	-8.4	0.18	.	.	.	.
COc1cc(OC)c(C2CC(=O)N3CN(c4ccccc4C)CSC3=C2C#N)cc1OC (centres undefined)	47.3*	-0.05	-2.4	1.1	i	5.4
O=C1CSc2ccc(C(=O)O)cc2N1	-1.1	-0.39	0.3	-0.7	i	4.5
COc1ccc(OC)c(-c2csc(N(CC3CCCO3)C(=O)C3CCCCC3)n2)c1 (centres undefined)	-9.5	-0.14	7.8	0.2	+	-6.5
CN1CCN(CCC(=O)Nc2ccccc2Cl)CC1	0.7	0.2	6.1	3.4	i	-3.2
Cc1c(Cl)cccc1NC(=S)N(CCCN1CCOCC1)Cc1ccco1	1.7	-0.62	1.8	-1.5	i	22.6
CCSc1nnc(NC(=O)CCc2ccc(OC)cc2)s1	-14.0	-0.19	1.6	-0.1	i	12.3
CC1=CSC2=NC(=O)/C(=C\c3cccn3-c3ccccc3)C(=N)N12	-35.8	0.43	2.0	-0.1	i	-2.9
CCOC(=O)N1CCN(C(=O)C2CCCN(Cc3nc(-c4ccc(Cl)cc4)oc3C)C2)CC1 (centres undefined)	-31.1	-0.71	-6.0	-0.1	+	8.8
CC(C)N1C(=O)NC2(c3ccccc3)N(C)C(=O)N(C)C12c1ccccc1 (centres undefined)	-3.2	-0.31	-4.0	-0.4	i	5.0
COc1ccc2o/c(=N/NC(=S)Nc3ccccc3)c(C(N)=O)cc2c1	-12.1	-0.25	2.0	0.8	+	-5.8
COC(=O)Cn1c2ccc(Cl)cc2c2nc(C)sc21	-3.5	-0.37	.	.	.	.
Fc1ccc(Br)cc1C1C=C(c2ccc(Br)cc2)Nc2ncnn21 (centres undefined)	-0.6	.	1.4	0.1	i	70.8*
CC(=O)NC1=NN(C(C)=O)C2(CCCC2)S1	-7.2	0.05	-8.3	-0.6	i	15.0
O=C(Nc1ccc(C(=O)O)cc1)/C(=C\c1cccc([N+](=O)[O-])c1)NC(=O)c1ccc(Br)o1	0.7	-0.33	-1.3	-1.4	i	4.8
SMILES	p47phox inh	Ins promoter up	HMGR II inh	DTT redox prof	Autophagy mod	Arbovirus anti
CCn1c(=O)cc(OCC(=O)NCCCN2CC(C)CC(C)C2)c2ccccc21 (centres undefined)	67.7*	0.35	1.2	0.3	i	-22.9
COc1cc(C2C(C#N)=C(N)Oc3cc(N)ccc32)cc(OC)c1OC (centres undefined)	-20.5	0.18	-0.8	2.6	+	-13.8
CN(C)CCCn1c(SCC(=O)Nc2nc(-c3cccc(Br)c3)cs2)nc2ccccc2c1=O	76.2*	?	.	.	.	.
CCN(CCCNC(=O)C1CCC(=O)N1Cc1ccc(F)cc1)c1cccc(C)c1 (centres undefined)	-11.7	2.28	-1.1	3.4	i	-7.7
CC(C)c1nnc(NC(=O)c2ccc3c(c2)OCO3)s1	2.9	-0.07	-2.2	-0.4	i	3.6
COCCN1C(=O)/C(=C/c2ccc(Oc3ccc([N+](=O)[O-])cn3)c(OC)c2)SC1=Nc1ccccc1	-2.4	-0.01	-0.1	1.9	i	32.2*
CC(=O)c1ccc(N2CCN(C(=O)c3cccc(Oc4ccccc4)c3)CC2)cc1	-3.0	-0.4	0.8	-0.5	+	2.1
COc1ccc(/C=N/NC(=O)CCNc2n[nH]c(=O)[nH]c2=O)c(OC)c1	-11.4	1.29	-2.6	-0.2	+	-3.6
O=S1(=O)C=C(Sc2nc3ccccc3s2)c2ccccc21	-7.8	-0.19	-1.4	-2.6	+	-29.1
COc1cc(-c2nc(-c3ccc(NC(=O)c4ccc5c(c4)OCO5)cc3)no2)cc(OC)c1OC	-0.5	-0.11	-1.7	0.0	+	10.7
Cc1ccccc1OCC(O)Cn1nnc2ccccc21 (centres undefined)	-1.6	-0.21	-0.7	0.8	+	3.7
COC(=O)N/N=C/c1ccc(Oc2ccccc2)cc1	0.9	0.17	-3.2	-0.1	i	-7.5
CC(=O)Nc1ccc(S(=O)(=O)NC(C(=O)O)C(C)O)cc1 (centres undefined)	-11.2	0.66	.	.	.	.
NC(=O)CSc1nnc(-c2cccnc2)n1Cc1ccccc1	7.0	0.47	-0.1	0.5	i	-0.3
O=C(O)c1c[nH]c(=O)c2ccccc12	-1.0	1.09	-4.0	-0.7	i	20.1
CC(C)S(=O)(=O)c1cnc(-c2cccnc2)nc1N	-5.3	1.47	.	.	.	.
COc1ccc2nc(N/C(N)=N/C(=S)Nc3c(C)cccc3C)nc(C)c2c1	6.1	-0.21	-7.2	0.0	+	-8.0
CN1CCN(CCCNC(=O)c2ccc(CSCc3cccc(Cl)c3)o2)CC1	-5.6	-0.63	-0.8	-0.2	i	-9.4
C/C(CC(=O)NCc1ccccc1)=N\NC(=O)c1cnccn1	-2.3	-0.08	-7.8	0.1	i	-0.7
CC(=O)C1=C(O)C(=O)N(C)C1c1ccccc1F (centres undefined)	18.5	0.15	15.5*	0.3	i	9.3
